From PubChem BioAssay AID504339 (National Center for Advancing Translational Sciences (NCATS), 2011) come the findings set out here.

In all, about 390,000 compounds went through this assay and about 17,000 (4.4%) were called active. Not shown: some 8% with an inconclusive outcome. The call rests on the fitted dose curve; in most records, active means well fitted inhibition curve with a large enough effect; inconclusive means small, poorly fitted or top-dose-only effect; inactive means no such curve, though single readings can be large or run the other way. Shown is part of a subset that was picked to be rich in actives. Entries that show only a call come without a potency.
Potency means the concentration at half of the fitted maximal effect.

Lysine-specific demethylase 4A (Homo sapiens), sequence (O75164 whole entry, looked up, the tested form may be a part): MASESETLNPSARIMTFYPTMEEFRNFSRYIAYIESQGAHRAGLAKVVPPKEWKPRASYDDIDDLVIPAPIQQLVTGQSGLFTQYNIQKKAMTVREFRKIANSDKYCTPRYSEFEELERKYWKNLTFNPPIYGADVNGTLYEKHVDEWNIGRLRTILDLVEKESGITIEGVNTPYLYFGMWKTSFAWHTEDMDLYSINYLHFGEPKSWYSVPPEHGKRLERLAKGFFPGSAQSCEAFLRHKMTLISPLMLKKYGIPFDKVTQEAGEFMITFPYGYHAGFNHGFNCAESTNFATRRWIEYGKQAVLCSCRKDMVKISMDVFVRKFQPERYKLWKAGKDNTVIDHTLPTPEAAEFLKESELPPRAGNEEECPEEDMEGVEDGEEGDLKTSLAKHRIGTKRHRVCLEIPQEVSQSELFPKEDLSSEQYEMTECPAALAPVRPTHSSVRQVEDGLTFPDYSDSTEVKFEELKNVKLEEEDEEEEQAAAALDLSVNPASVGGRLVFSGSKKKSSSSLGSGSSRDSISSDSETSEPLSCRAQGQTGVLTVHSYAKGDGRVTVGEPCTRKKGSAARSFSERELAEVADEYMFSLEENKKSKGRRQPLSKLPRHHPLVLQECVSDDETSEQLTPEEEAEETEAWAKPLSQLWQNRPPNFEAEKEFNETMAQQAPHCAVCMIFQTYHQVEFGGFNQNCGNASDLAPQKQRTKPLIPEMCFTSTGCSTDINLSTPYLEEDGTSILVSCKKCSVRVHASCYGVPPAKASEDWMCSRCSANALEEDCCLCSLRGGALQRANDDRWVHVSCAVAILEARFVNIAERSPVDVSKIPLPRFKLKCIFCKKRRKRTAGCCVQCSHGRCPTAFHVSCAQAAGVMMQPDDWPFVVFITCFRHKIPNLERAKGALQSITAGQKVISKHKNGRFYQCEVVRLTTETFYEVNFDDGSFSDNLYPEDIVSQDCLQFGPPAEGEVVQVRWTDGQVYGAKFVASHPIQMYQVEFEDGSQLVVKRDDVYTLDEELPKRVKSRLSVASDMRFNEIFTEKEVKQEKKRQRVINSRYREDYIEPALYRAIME

This test has as its target Lysine-specific demethylase 4A (Homo sapiens) (UniProt O75164). Nature of the test: qHTS Assay for Inhibitors of JMJD2A-Tudor Domain. Further: nearly all actives have a fitted effect of over 50% in size. The conditions noted are these: AlphaScreen JMJD2A-Tudor / H3K4me3 peptide binding; series mostly up to 114 µM. For orientation: Quantitative high-throughput screening tests each substance at several concentrations.
For `C[C@H](NC(=O)c1ccccc1)C(=O)OCC(=O)c1c[nH]c2ccccc12`, the Potency result is “inactive”.

On to `C=CCOc1ccc(/C=C2/C(=O)ON=C2C)cc1OCC`, for which the Potency entry was “inactive”.

As for `O=C(CCS(=O)(=O)c1ccc(Br)cc1)NCCc1ccc(Cl)cc1`, the Potency was 63.1 µM (active).

For the molecule `CC(C)c1ccc(C2CC(=O)N3CN(C4CCCCC4)CSC3=C2C#N)cc1` (stereo not given), the Potency is 25.1 µM (active).

On to `O=C(Nc1cc(C(F)(F)F)ccc1Cl)c1cc2nc(-c3ccc4c(c3)OCO4)cc(C(F)(F)F)n2n1`, for which the Potency result is “inactive”.

With `COc1ccc(-n2c(=O)c3ccccc3n(Cc3ccccc3Cl)c2=O)cc1`, the Potency result was “inactive”.

Turning to `Fc1ccccc1/C=N/n1c(-c2cccnc2)n[nH]c1=S`, the Potency was 3.98 µM (active).

Consider `Cc1cc(=O)n(CC(=O)Nc2cccc([N+](=O)[O-])c2)c(-n2nc(C)cc2C)n1`, for which the Potency result was “inactive”.

For the molecule `C#CCOCCOCCOCCNc1nc(N2CCN(C(=O)[C@H](CCC(=O)O)n3cc(C(N)CO)nn3)CC2)nc(N2CCN(C(=O)[C@H](Cc3ccc(O)cc3)n3cc(C(N)[C@H](C)CC)nn3)CC2)n1` (stereo not given in full), the Potency is 28.2 µM (active).

As to `COc1cc(NS(=O)(=O)c2ccc(NC(=S)NC(=O)c3ccccc3)cc2)nc(OC)n1`, the Potency entry is “inactive”.

On to `CCN(C(=O)Cc1nc(N)n[nH]1)C1(C(=O)Nc2ccccc2)CCCCC1`, for which the Potency was 100 µM (active).

Consider `CCOc1ccc(CNC(=O)c2ccc3nc(CC)c(CC)nc3c2)cc1OC`, for which the Potency result is “inactive”.

Take `CN(C)C(=O)CSc1n[nH]c(-c2ccco2)n1`: the Potency entry was “inactive”.

Consider `Oc1ccccc1-c1nc2ccc(Cl)cn2c1Nc1ccc2c(c1)OCCO2`, for which the Potency result is “inactive”.

`Cc1ccc(CNC(=O)CCNS(=O)(=O)c2ccc3c(c2)oc(=O)n3C)cc1`: the Potency result is “inactive”.

As to `CSc1nc(-c2ccc(F)cc2)nc2c1Cc1c(CO)cnc(C)c1O2`, the Potency result was “inactive”.

Consider `COc1ccc(S(=O)(=O)NCc2cccn2Cc2cccc(C)c2)cc1Cl`, for which the Potency result was “inactive”.

Turning to `COc1ccc(Cn2c(=O)[nH]c3cc(C(=O)N4CCN(C(=O)c5ccco5)CC4)ccc3c2=O)cc1`, the Potency result was “inactive”.

For the molecule `CN(C(=O)c1ccc2c(c1)N(Cc1cccc(Cl)c1)C(=O)c1ccccc1S2=O)C1CCCCC1` (stereo not given), the Potency entry was “inactive”.

Regarding `COc1ccc(CCN2C(=O)CC(N3CCC(C(N)=O)CC3)C2=O)cc1OC` (stereo not given), the Potency entry was “inactive”.

With `O=C(Nc1nonc1-c1ccc(Cl)cc1)c1ccco1`, the Potency result is “inactive”.

Turning to `CCOC(=O)c1nnn(CC(=O)NC(=O)Nc2ccccc2F)c1C(=O)OCC`, the Potency result is “inactive”.

As for `CCNC(=O)CC1C(=O)N(c2ccc(F)cc2)C(=O)N1Cc1ccc(C)cc1` (stereo not given), the Potency result was “inactive”.

On to `O=C(COc1ccccc1Cl)Nc1ccc2nc(SCC(=O)N3CCCC3)sc2c1`, for which the Potency result is “inactive”.

With `COc1cccc2c1cc1c(=O)n(CC(=O)N3CCN(c4ccccc4)CC3)nc(C)n12`, the Potency result was “inactive”.

As for `O=C(CCS(=O)(=O)c1cc(Br)cc2c1N(C(=O)C1CC1)CC2)Nc1ccc(C(F)(F)F)cc1`, the Potency result is “inactive”.

Turning to `O=C(NCCCN1CCOCC1)c1cc(-c2ccc(Cl)cc2)on1`, the Potency result is “inactive”.

Consider `CCOc1ccc(NC(=O)CSc2c3c(nc4ccccc24)CCCC3)cc1`, for which the Potency entry is “inactive”.

With `CC(=NNC(=S)N1CCCCCC1)c1ccccn1`, the Potency was 11.2 µM (active).

Turning to `O=C(c1cccc(Br)c1)N1CCN(Cc2cc(=O)n3nc(-c4ccccc4)sc3n2)CC1`, the Potency result is “inactive”.

In the case of `CCOC(=O)c1ccc(NC(=O)C2CC(=O)Nc3nc4ccccc4n32)cc1` (stereo not given), the Potency result is “inactive”.

Turning to `COc1ccccc1NC(=O)c1ccc2nc(N3C(=O)CCC3=O)sc2c1`, the Potency result was “inactive”.

Take `O=S(=O)(Nc1cc(Cl)ccc1N1CCOCC1)c1ccccc1Cl`: the Potency entry was “inactive”.

`CCC(=O)N1CCc2cc(Br)cc(S(=O)(=O)Nc3ccc(C)cc3C)c21`: the Potency entry is “inactive”.

Take `CCC(C)c1ccc2oc(-c3ccc(NC(=O)c4cc5ccccc5o4)cc3)nc2c1` (stereo not given): the Potency result is “inactive”.

Turning to `CCc1nn(CC(=O)NCC(C)c2ccccc2)c(=O)c2cc3occc3n12` (stereo not given), the Potency entry is “inactive”.

Regarding `COc1ccc(NC(=O)NCc2ccc3c(c2)OCO3)c(OC)c1`, the Potency entry was “inactive”.

`C[C@@H]1O[C@@H](OC[C@H]2O[C@@H](Oc3c(-c4ccc(O)cc4)oc4cc(O)cc(O)c4c3=O)[C@H](O)[C@@H](O)[C@@H]2O)[C@H](O)[C@H](O)[C@H]1O`: the Potency result was “inactive”.

With `CCN1CCC(N(Cc2ccc(F)cc2)C(=O)Nc2cc(C)ccc2C)CC1`, the Potency result is “inactive”.

On to `CN(C(=O)CSc1nc2ccc(NC(=O)COc3ccccc3)cc2s1)c1ccccc1`, for which the Potency result was “inactive”.

Turning to `COCCNS(=O)(=O)c1cc(-c2nn3c(C)nnc3c3ccccc23)ccc1C`, the Potency result was “inactive”.

On to `CCOc1cccc2c1N[C@@H](c1ccc(C(=O)O)cc1)[C@H]1CC=C[C@@H]21`, for which the Potency is 22.4 µM (active).

For `COc1cccc(-c2nnc3n(CCc4ccccc4)c(=O)c4ccccc4n23)c1O`, the Potency result is “inactive”.

Regarding `Cc1ccc(CNC(=O)Cn2c(=O)ccc3cc(S(=O)(=O)N4CCCC4)ccc32)cc1`, the Potency entry is “inactive”.

For `O=C(CN1CCCCCC1)Nc1ccc(Br)cc1[N+](=O)[O-]`, the Potency was 44.7 µM (active).

With `CCOC(=O)C1CCN(Cc2nnc(-c3cccc(Br)c3)o2)CC1`, the Potency result is “inactive”.

Take `CCCCCn1c(CCCNC(=O)c2ccccc2OC)nc2ccccc21`: the Potency result is “inactive”.

`Oc1ccccc1CN1CCN(C(c2ccccc2)c2ccccc2)CC1`: the Potency was 56.2 µM (active).

Consider `CCOc1c(CNCc2ccc(C(=O)O)cc2)cccc1OC`, for which the Potency result was “inactive”.

Consider `O=C(COc1ccccc1F)Nc1nc(-c2ccccn2)cs1`, for which the Potency is 79.4 µM (active).

On to `Fc1ccc(Nc2nc(SCc3ccccc3Cl)nc3ccccc23)cc1`, for which the Potency entry is “inactive”.

For `COc1ccc(Cl)cc1NC(=O)CSc1nc(=O)[nH]c2c1CCCC2`, the Potency result was “inactive”.

`COCCCNCC(=O)Nc1sc(C)c(C)c1C(=O)OC`: the Potency was 28.2 µM (active).

Take `CCC(C)NC(=O)Cn1c(=O)n(-c2ccc(Cl)cc2)c(=O)c2c3c(sc21)CCCC3` (stereo not given): the Potency entry was “inactive”.

For `COCCNc1ncnc2c1c(-c1ccccc1)cn2-c1ccc(C)c(Cl)c1`, the Potency result was “inactive”.

`Cc1c(NC(=S)Nc2ccccc2)c(=O)n(-c2ccccc2)n1C`: the Potency entry is “inactive”.

With `COc1ccc(Cl)cc1NC(=O)C(C)Sc1nc2c(c(=O)[nH]1)CCCC2` (stereo not given), the Potency result is “inactive”.

As for `C#CCOCCOCCOCCNc1nc(N2CCN(C(=O)CCCCCCCCCCNC(=O)[C@H]([C@@H](C)CC)n3cc(CCCCN=C(N)N)nn3)CC2)nc(N2CCN(C(=O)CCCCCCCCCCNC(=O)[C@H](CO)n3cc(CCCSC)nn3)CC2)n1`, the Potency was 20 µM (active).

As for `N#Cc1ccccc1CN1C(=O)S/C(=C/c2cccn2-c2cccc(C(=O)O)c2)C1=O`, the Potency was 56.2 µM (active).

Take `O=C(c1ccc2c(c1)N(Cc1ccc(F)cc1)C(=O)c1ccccc1S2(=O)=O)N1CCN(c2ccccn2)CC1`: the Potency entry is “inactive”.

As for `CC1=C(C(=O)Nc2ccccc2Cl)C(c2cccs2)n2ncnc2N1` (stereo not given), the Potency entry was “inactive”.

For the molecule `Cc1ccccc1OCCSc1nc2ccc(NC(=O)c3ccco3)cc2s1`, the Potency result is “inactive”.

With `NS(=O)(=O)c1ccc(NC(=O)COc2ccc(S(=O)(=O)NC3CCCCC3)cc2)cc1`, the Potency entry was “inactive”.

As to `CCc1ccccc1NC(=O)c1ccc2nc(CCc3ccccc3)oc2c1`, the Potency result is “inactive”.

In the case of `O=c1nc2s/c(=C\c3ccco3)c(=O)n2nc1Cc1ccccc1`, the Potency was 50.1 µM (active).

As to `O=C(Cc1ccccc1)Nc1ccc(NC(=O)c2cccnc2)cc1`, the Potency result is “inactive”.

Turning to `COc1ccc(CCNC(=O)CCCn2c(=O)c3ccccc3n(Cc3ccc(F)cc3Cl)c2=O)cc1OC`, the Potency entry was “inactive”.

Regarding `Cc1cc(C)n(CC(O)CN(c2ccccc2)S(=O)(=O)c2ccc3ccccc3c2)n1` (stereo not given), the Potency entry is “inactive”.

Consider `O=C(c1ccc2c(c1)N(Cc1ccccc1)C(=O)c1ccccc1S2(=O)=O)N1CCC(Cc2ccccc2)CC1`, for which the Potency result was “inactive”.

`CCOc1ccc(N2CC(C)Cn3c2nc2c3c(=O)n(Cc3c(F)cccc3Cl)c(=O)n2C)cc1` (stereo not given): the Potency result is “inactive”.

`COc1ccc2c(c1)c(N1CCCC1=O)c(C(=O)Nc1ccccc1C(F)(F)F)n2C`: the Potency result was “inactive”.

Take `Cc1ccc(Cn2c(CNC(=O)Cc3cccc(C)c3)nc3cccnc32)cc1`: the Potency entry was “inactive”.

As to `CC(C)c1ccc(NC(=O)CN(C)S(=O)(=O)c2ccc3c(c2)c(=O)n(C)c(=O)n3C)cc1`, the Potency entry is “inactive”.

For `Oc1c(C(c2ccccn2)N2CCOCC2)ccc2cccnc12` (stereo not given), the Potency is 17.8 µM (active).

As to `Cc1cc(NC(=O)c2ccc(-c3ccc(Cl)cc3)o2)cc(-c2nc3ncccc3o2)c1O`, the Potency result is “inactive”.

`CSc1ncc(Cl)c(C(=O)Nc2ccc(S(=O)(=O)N3CCCC(C)C3)cc2)n1` (stereo not given): the Potency result is “inactive”.

Turning to `Cc1cccc(C)c1OCCN1CCOCC1`, the Potency is 28.2 µM (active).

Take `O=C1C(=O)N(CCN2CCOCC2)C(c2cccc(Cl)c2)/C1=C(/O)c1ccc2c(c1)OCO2` (stereo not given): the Potency result is “inactive”.

As for `O=C(CN1C(=O)C2C3C=CC(C3)C2C1=O)NCCc1ccccc1Cl` (stereo not given), the Potency result is “inactive”.

Consider `CC(C)(C)c1ccc(C(=O)CSc2ncn[nH]2)cc1`, for which the Potency was 20 µM (active).

Consider `O=C(CCSCc1cccc(F)c1)NCc1ccccc1`, for which the Potency result is “inactive”.

As to `CC(=O)OC(COc1ccc(F)cc1)Cn1cnc2ccccc21` (stereo not given), the Potency was 79.4 µM (active).

Regarding `O=C(Nc1ccc2nc(SCC(=O)N3CCCc4ccccc43)sc2c1)c1ccc(Cl)cc1`, the Potency entry is “inactive”.

For the molecule `Cc1cccn2c(=O)c(C(=O)NC(C)c3ccccc3)cnc12` (stereo not given), the Potency entry was “inactive”.

Regarding `C#CCOc1ccccc1/C=C1/C(=O)ON=C1C`, the Potency entry was “inactive”.

With `Oc1c(Cl)cc(Cl)c(Cl)c1Cc1c(O)c(Cl)cc(Cl)c1Cl`, the Potency is 79.4 µM (active).

For the molecule `O=C(CCn1c(=O)c2sccc2n(Cc2ccc(F)cc2)c1=O)NCc1ccc2c(c1)OCO2`, the Potency result was “inactive”.

As for `CC(NC(=O)c1cc(Sc2ccc(F)cc2F)nc2ccccc12)c1ccccc1` (stereo not given), the Potency result is “inactive”.

With `Cc1ccc(CN2CCCn3nc(C(=O)NCc4ccccc4Cl)cc3C2=O)cc1`, the Potency entry was “inactive”.

With `O=S(=O)(c1ccc(Br)cc1)c1nnn2c1nc(NC1CCCCCC1)c1sccc12`, the Potency result was “inactive”.

In the case of `CCCCc1nc2ccccc2c(NC(=O)CN2CCN(C)CC2)c1CCC`, the Potency is 0.708 µM (active).

`O=C(CN1CCCCCC1)Nc1ccc(Cl)cc1F`: the Potency entry is “inactive”.

In the case of `CS(=O)(=O)C1=NN2C(=N)/C(=C\c3ccc(OCCOc4ccccc4)cc3)C(=O)N=C2S1`, the Potency was 56.2 µM (active).

For `CC1(C)CCc2cc(S(=O)(=O)N3CCN(c4nc(-c5cccs5)nc5ccccc45)CC3)ccc2O1`, the Potency result is “inactive”.

With `CCOc1cccc(CC(=O)N2CCc3c([nH]c4ccccc34)C2c2ccc(OC)cc2)c1OCC` (stereo not given), the Potency entry is “inactive”.

Regarding `CC1CCCC(NC(=O)CSc2nccn2C)C1C` (stereo not given), the Potency entry is “inactive”.

Take `Cc1oc(-c2ccccc2F)nc1CN1CCC(C(=O)NCCc2ccc(Cl)cc2)CC1`: the Potency result was “inactive”.

Take `Cn1c(=O)c2c(SCC(=O)N3CCc4ccccc43)nc(-c3ccc(Cl)cc3)nc2n(C)c1=O`: the Potency entry is “inactive”.

Consider `CN(C(=O)c1ccccn1)c1nnc(-c2ccccn2)s1`, for which the Potency entry is “inactive”.

For `CCOC(=O)CSc1nnc(CNC(=O)c2cccs2)n1-c1cc(OC)ccc1OC`, the Potency result is “inactive”.
